Measured values published in PubChem BioAssay AID652048 (National Center for Advancing Translational Sciences (NCATS), 2013).
Where “and” joins values, the source holds several entries; their conditions need not be identical. Equal values may be shown once. About 2,400 (0.59%) of roughly 410,000 compounds were called active. This excerpt belongs to a sample that is enriched for actives. A number with no mark means an inactive call. Cut-off read from the data, not from the text of the source: active = max activation above about 30%; inactive = the rest.

target: D(3) dopamine receptor (Homo sapiens) (UniProt P35462); assay: qHTS of D3 Dopamine Receptor Agonist: qHTS; settings: D3R DiscoveRx beta-arrestin cells, luminescence, 90 min; hits give high values; note: 0% is about no effect
Sequence (P35462 whole entry, looked up): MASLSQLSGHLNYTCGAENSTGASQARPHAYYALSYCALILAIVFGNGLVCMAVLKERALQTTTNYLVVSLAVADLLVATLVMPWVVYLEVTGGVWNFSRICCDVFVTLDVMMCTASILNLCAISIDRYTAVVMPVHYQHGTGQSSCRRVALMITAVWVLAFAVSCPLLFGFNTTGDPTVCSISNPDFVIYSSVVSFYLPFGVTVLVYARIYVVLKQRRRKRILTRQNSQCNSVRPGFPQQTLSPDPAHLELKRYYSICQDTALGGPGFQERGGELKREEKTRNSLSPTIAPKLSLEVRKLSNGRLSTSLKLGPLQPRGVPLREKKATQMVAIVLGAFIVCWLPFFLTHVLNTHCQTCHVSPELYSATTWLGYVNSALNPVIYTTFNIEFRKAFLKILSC
How it was run: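 Cells at 1500/well, incubated overnight, then treated with pinned compounds (dopamine as control) for 90 min at 37 degrees C. DiscoveRx reagent added for 30 - 60 minutes at room temperature; luminescence read.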

Compound | max activation
O=C1C(c2[nH]c3ccccc3c2O)=Nc2ccccc21 | -8.96%
Cc1c(C(=O)OC(C)C)sc(NC(=O)c2cccnc2)c1C#N | -1.22%
CSc1ccc(/C=N\NC(=O)COc2ccc(Cl)cc2Br)cc1 | 32.8% (active)
CCCCSc1ncnc2c1sc1nc(N3CCOCC3)c3c(c12)CCCC3 | -9.06%
CCCN(CCC)CCNC(=O)Cn1cnc2sc(C)c(S(=O)(=O)N3CCC(C)CC3)c2c1=O | -7.98%
Cn1c(=O)c(=O)n(C)c2cc(S(=O)(=O)CCC(=O)N3CCCCC3)ccc21 | -3.93%
O=C(/C=C/c1cccc(F)c1)NC1CC1 | 7.01%
COc1ccccc1C(=O)N1CCNC(=O)C1CC(=O)Nc1ccc(Cl)cc1 (stereo not given) | 4.77%
Cc1nnc(NC(=O)CSc2nc3c([nH]c4ccccc43)c(=O)n2-c2cccc(Cl)c2)s1 | 16.6%
Cc1ccc(CNC(=O)c2cccc3c2C(=O)c2ccc(N4CCC(C)CC4)cc2S3(=O)=O)cc1 | 54.8% (active)
COc1ccc(C(=O)NC2CC2)cc1OC1CCN(C/C=C/c2ccccc2)CC1 | -13.2%
Cc1ccc(S(=O)(=O)C(C#N)c2nc3ccccc3nc2N2CCCC2)cc1C (stereo not given) | 44.8% (active)
COc1ccc(-c2nc3cnccn3c2NC(C)(C)CC(C)(C)C)cc1O | 4.14%
COc1ccc2c(c1)c(=Cc1ccc(N(C)C)cc1)c1cc(-c3ccccc3)[n+](C)n12 | 1.19%
O=C(CCC1N=C2c3ccccc3N=C(SCc3ccccc3F)N2C1=O)NCCc1ccccc1 (stereo not given) | 5.62%
O=C1OC(/C=C/c2ccccc2)=NC/1=C/c1ccco1 | 30.1% (active)
Cn1c(=O)sc2cc(NS(=O)(=O)c3ccc(C(C)(C)C)cc3)ccc21 | -11%
Cc1ccc(-c2nn3c(=O)cc(CN4CCN(C(=O)Nc5cccc(C(F)(F)F)c5)CC4)nc3s2)cc1 | 5.13%
CCC1(C)CC(=O)NC1=O (stereo not given) | -5.68%
Fc1ccc(-c2nn(-c3ccccc3Cl)c3c2cnc2ccccc23)cc1 | 0.11%
CCCOc1ccc(NC(=O)CC2C(=O)N(c3ccccc3)C(=O)N2Cc2ccco2)cc1 (stereo not given) | 8.76%
COc1ccc(C)cc1NC(=O)C(=O)NCCc1sc(-c2cccc(C)c2)nc1C | 3.11%

Compound | max activation
Cc1ccc(C(=O)COC(=O)c2cccc(N3C(=O)c4c(C)nc5ccccc5c4C3=O)c2)cc1C | 40.4% (active)
COc1cc(C(=O)N2CCOCC2)cc(OC)c1OC | 4.3% and 9.01%
COc1c(C)cc(C(=O)C2CCCN(S(=O)(=O)c3c(C)noc3C)C2)cc1C (stereo not given) | 32.6% (active)
CCCn1c(NCc2ccc(N(CC)CC)cc2)nc2ccccc21 | -7.25%
CC(=O)c1ccc(NC(=O)CCc2nc(-c3ccc(C)cc3)no2)cc1 | 2.51%
COc1cc(OC)cc(C(=O)NCC(=O)N2CCCCCCC2)c1 | -0.951%
CN(C)CCCSc1ccccc1NC(=O)/C=C/c1ccccc1 | -15.8%
COc1ccccc1N1CCN(c2ccc(=O)n(CC(=O)NCc3ccc(OC(C)C)cc3)n2)CC1 | -15.8%
COc1ccc(-c2nc3sc(CCNS(=O)(=O)c4ccc(F)c(C)c4)c(C)n3n2)cc1 | 6.72%
COc1cc(OC)cc(C(=O)NCC(=O)OCc2csc(-c3ccccc3)n2)c1 | -7.01%
Cc1cccc(N2CCN(C(=O)c3ccc4c(c3)CCN4S(=O)(=O)c3ccccc3)CC2)c1C | -0.325%
C/C(CC(=O)NCc1ccc(Cl)cc1)=N\NC(=O)COc1ccc(C)cc1Br | -14.3%
CCOc1ccc(NC(=O)C/C(C)=N/NC(=O)Cc2cccs2)cc1 | 5.68%
COc1ccccc1CNS(=O)(=O)c1ccc2c(c1)NC(=O)CS2 | 5.98%
COc1cc(CNCCSc2nnnn2C)ccc1OCc1c(F)cccc1Cl | -12.1%
CCCCOc1ccc(-c2ncc(C(=O)OCC)c(N)n2)cc1 | 85% (active)
O=C(Cn1nnc(-c2ccccc2)n1)NC(=O)NC1CCCC1 | 4.92%
COc1ccc(C(=O)Nc2cccc(C(=O)OCc3cc(=O)n4c5c(sc4n3)CCCC5)c2)cc1 | -9.48%
Cc1ccc(C)c(N2CCN(C(=O)CCc3nc(-c4cccc(C(F)(F)F)c4)no3)CC2)c1 | 11.8%
Cn1c(=O)[nH]c(=O)c2c1nc(Br)n2CCCCSc1nc2ccccc2o1 | 40.9% (active)
Cc1cccc(NC(=O)N2CCC(CN3CCc4ccccc4C3)CC2)c1C | -18.9%
Cc1ccc(-c2ncc(Cl)cc2-c2ccc(S(C)(=O)=O)cc2)cn1 | 3.29%

Compound | max activation
CCCC(=O)Nc1ccc2oc(-c3ccc(O)c(Br)c3)nc2c1 | 6.09%
CC(CCc1ccc(O)cc1)NCc1ccc(Cl)cc1Cl (stereo not given) | 91.1% (active)
Cn1c(=O)c2c(nc(Br)n2CCSc2nc3ccccc3o2)n(C)c1=O | 4.26%
COc1ccc(-c2csc(-c3c(N)c(C(=O)c4ccc(OC)c(OC)c4)n4ccccc34)n2)cc1 | 4.7%
COC(=O)c1c(NC(=O)C(C)Oc2ccc(Cl)c(C)c2)sc(C)c1C (stereo not given) | -8.23%
CO[C@]1(NC(=O)CSC(F)F)C(=O)N2C(C(=O)O)=C(CSc3nnnn3CCO)CO[C@H]21 | 4.38%
CCCCN(CC)CCCNC(=O)c1nn(C)c2c1CS(=O)(=O)c1ccccc1-2 | 31.8% (active)
C/C(=N\NC(=O)CNc1cccc2ccccc12)c1ccc(Br)s1 | 30.4% (active)
CCc1nc2c(cnn2-c2ccc(C)cc2)c(=O)n1-c1ccc(C)cc1 | 0.0293%
COc1ccccc1NC(=O)c1sc2nc(C)c(C(=O)Nc3ccc(Cl)cc3)c(-c3ccc(Br)cc3)c2c1N | -10.3%
COc1ccc(N2CC(C(=O)NCCN3C(=O)S/C(=C\c4cccnc4)C3=O)CC2=O)c(OC)c1 (stereo not given) | 2.93%
CCOc1ccc(S(=O)(=O)c2cn(Cc3ccccc3)c3ccc(OCC)cc3c2=O)cc1 | 6.37%
CCn1c(CNC(=O)c2cc(OC)c(OC)c(OC)c2)cc2cc(C)ccc21 | 30.2% (active)
O=C(COc1ccc(Cl)cc1Cl)NCCCNC(=O)c1cnccn1 | 5.48%
O=C(Nc1ccc(O)cc1)c1ccccc1O | -0.0653%
Cc1ccc(C(=O)Nc2ccc(OCc3cc(=O)n4c5c(sc4n3)CCCC5)cc2)cc1 | -4.47%
Cc1ccccc1CNC(=O)c1cccc(NC(=O)c2nsc3ccccc23)c1 | 8.47%
Cc1c(CC(=O)N2CCN(C(=O)C3COc4ccccc4O3)CC2)c(=O)oc2c(O)c(O)ccc12 (stereo not given) | 40.6% (active)
O=C(CN1CCN(c2ncccn2)CC1)Nc1ccccc1C(F)(F)F | 5.01%
COc1ccc(N2CCN(S(=O)(=O)c3ccc(-c4coc(C)n4)cc3)CC2)cc1 | 1.53%
Cc1c(OC(C)C(=O)NCC2CCC(C(=O)O)CC2)ccc2c1oc(=O)c1ccccc12 (stereo not given) | -0.808%
O=C(CSc1nc2c(c(=O)[nH]1)CN(Cc1ccc(F)cc1)CC2)Nc1ccccc1Cl | 6.55%

Compound | max activation
Cc1cc2nc(-c3ccc(NC(=O)c4cccnc4)cc3)oc2cc1C | 32.8% (active)
CCOc1ccc(NS(=O)(=O)c2ccc(N)cc2)nn1 | -7.97%
Cc1cc(C)c(NC(=O)Cn2c(SCC(=O)NCc3ccccc3)nc3ccccc32)c(C)c1 | -11.4%
Cc1ccc(CNC(=O)CCC(=O)N2Cc3ccccc3Oc3ncccc32)cc1 | -12%
COc1ccc(-c2cn3c(n2)sc2cc(C(=O)Nc4ccccc4F)ccc23)cc1 | 35.4% (active)
COc1ccccc1N1CCN(c2ncnc3onc(-c4ccc(F)cc4)c23)CC1 | -8.86%
N#Cc1ccc(-c2ccc(F)cc2)nc1Sc1ccccc1 | 5.43%
CC/C(=N\NC(=O)c1ccccc1Cl)c1ccc(Br)s1 | 5.71%
Cc1ccc(CSc2nc3cccnc3n2Cc2ccc(C(=O)NC3CC3)cc2)cc1 | 2.04%
Cc1ccccc1CSc1nc2c([nH]c3ccccc32)c(=O)n1C | -3.75%
C=O | 7.37%
CCSc1nnc2c(n1)OC(c1ccc(OCC(=O)O)cc1)Nc1ccccc1-2 (stereo not given) | 6.71%
Cc1cccc(C(=O)OCC(=O)Nc2sccc2C(N)=O)c1C | 3.92%
COc1ccccc1C(=O)NC(CCSC)C(=O)N1CCN(C/C=C/c2ccccc2)CC1 (stereo not given) | -0.587%
OC(COc1cccc2ccccc12)CN1CCN(c2ccccn2)CC1 (stereo not given) | 66.5% (active)
O=C(c1ccco1)N1CCN(Cc2cccc(C(F)(F)F)c2)CC1 | 8.47%
Cc1ccc(CNC(=O)C2CCCN2C(=O)NCc2ccccc2)cc1 (stereo not given) | 4.63%
CCS(=O)(=O)N1CCC(N2CCN(c3ccccc3)CC2)CC1 | 64.6% (active)
C/C=C/C=N/NC(=O)c1ccncc1 | -12.6%
